Source: PubChem BioAssay
FLuc inh = blocks purified firefly luciferase enzyme activity. P08659. purified P. pyralis luciferase, luminescence, biochemical. Potency, µM (highest dose often 115 µM), hits mostly inhibitors. hit rate 2.5% among 76,000; further: potency means the concentration at half of the fitted maximal effect; on the % scale 0 is the no-effect control and ±100 the full control effect; nearly all actives have a fitted effect of over 65% in size
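Inhibitors were tested against purified firefly luciferase in a biochemical, low-substrate format (both substrates at 10uM) and luminescence measured with a CCD imager.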
HEK293 tox = kills HEK 293 cells; HEK 293 viability, ATP luminescence (CellTiter-Glo), 48-72 h; Potency, µM (doses to about 115 µM), for the others: at the top dose activity change, negative = cytotoxicity, hits mostly inhibitors; hit rate 6.6% among 94,000; AID 1345083; further: potency means the concentration at half of the fitted maximal effect; on the % scale 0 is the no-effect control and ±100 the full control effect; nearly all actives have a fitted effect of over 60% in size
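qHTS cytotoxicity; HEK 293, 250 cells/well; compound pinned; 48 or 72 hr, 37 degree Celsius, 5% CO2, 95% humidity; CellTiter-Glo, 10 min RT; luminescence (ATP).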
NIH3T3 tox = kills NIH 3T3 cells; Potency, µM (series often up to 96.7 µM), inactives show top-dose activity change, negative = cytotoxicity, actives largely listed as inhibitors; NIH 3T3 viability, CellTiter-Glo ATP luminescence, 48-72 h; hit rate 4.3% among 94,000; AID 1345082; further: potency means the concentration at half of the fitted maximal effect; on the % scale 0 is the no-effect control and ±100 the full control effect; nearly all actives have a fitted effect of over 55% in size
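First NIH 3T3 cells are plated at 400 cells/well; next compound is pinned in; then plates incubate 48 or 72 hr at 37 °C; finally CellTiter-Glo is added and luminescence read after 10 min.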
hNpr1 antagonist = antagonists of human natriuretic peptide receptor Npr1; P16066; HEK293 hNpr1 GloSensor cGMP, ANP-stimulated luminescence; Potency, µM (highest dose often 46.3 µM), without a hit: at the top dose activity change, negative = inhibition, most hits filed as inhibitors; hit rate 1.6% among 76,000; AID 1347048; calls by dose curve; further: potency means the concentration at half of the fitted maximal effect; on the % scale 0 is the no-effect control and ±100 the full control effect; nearly all actives have a fitted effect of over 60% in size
Target sequence (P16066 whole entry, looked up): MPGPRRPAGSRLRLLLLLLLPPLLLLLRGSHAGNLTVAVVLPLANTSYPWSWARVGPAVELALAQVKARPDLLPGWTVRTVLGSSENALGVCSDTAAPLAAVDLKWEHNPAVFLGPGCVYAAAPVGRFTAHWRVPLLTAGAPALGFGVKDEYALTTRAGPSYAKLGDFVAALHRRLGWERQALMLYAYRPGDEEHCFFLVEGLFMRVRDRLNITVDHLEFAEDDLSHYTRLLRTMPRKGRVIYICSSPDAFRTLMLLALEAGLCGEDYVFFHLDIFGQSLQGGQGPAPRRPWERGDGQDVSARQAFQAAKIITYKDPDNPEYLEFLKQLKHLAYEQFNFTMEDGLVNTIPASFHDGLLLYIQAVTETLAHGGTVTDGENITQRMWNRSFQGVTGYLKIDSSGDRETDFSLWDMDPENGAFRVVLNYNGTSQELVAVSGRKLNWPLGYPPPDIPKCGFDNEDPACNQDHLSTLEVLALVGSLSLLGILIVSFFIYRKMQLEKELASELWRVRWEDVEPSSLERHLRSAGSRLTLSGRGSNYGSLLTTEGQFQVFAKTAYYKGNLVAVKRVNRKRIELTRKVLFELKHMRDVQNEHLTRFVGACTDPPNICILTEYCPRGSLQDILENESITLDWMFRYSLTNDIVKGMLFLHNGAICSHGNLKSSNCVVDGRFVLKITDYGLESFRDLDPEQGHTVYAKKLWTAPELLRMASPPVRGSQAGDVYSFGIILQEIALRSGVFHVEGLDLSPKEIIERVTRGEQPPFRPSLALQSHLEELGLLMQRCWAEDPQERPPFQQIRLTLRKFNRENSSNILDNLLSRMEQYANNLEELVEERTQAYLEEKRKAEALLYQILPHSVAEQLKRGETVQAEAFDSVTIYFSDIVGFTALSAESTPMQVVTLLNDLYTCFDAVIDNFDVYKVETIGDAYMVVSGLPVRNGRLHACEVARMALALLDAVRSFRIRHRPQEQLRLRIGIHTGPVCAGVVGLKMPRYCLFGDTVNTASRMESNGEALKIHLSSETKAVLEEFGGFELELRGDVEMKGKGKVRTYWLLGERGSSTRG
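Compound pre-incubated 30 min at room temperature on GloSensor-loaded HEK293 cells stably carrying hNpr1 and the pGS-40F cGMP biosensor. Stimulation uses hNppA at 0.1 nM final; luminescence is taken at baseline and 20 min post-agonist.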
GPT2 inh = inhibitors of human GPT2 alanine aminotransferase; Q8TD30; AID 1671188; Recombinant GPT2, coupled pyruvate oxidase/HRP Amplex Red fluorescence; Potency, µM (series often up to 57.7 µM), for the others: top-dose activity change, negative = inhibition, usual class: inhibitors; hit rate 0.25% among 100,000; further: potency means the concentration at half of the fitted maximal effect; on the % scale 0 is the no-effect control and ±100 the full control effect; nearly all actives have a fitted effect of over 60% in size
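GPT2 10ng/uL, a-KG 250uM, L-Ala 2mM, HEPES pH7.5 + 0.0001% Tween; 30 min RT. Then Amplex mix (PO/HRP/ThPP), 30 min RT dark, fluorescence. AOA 50uM used as positive control.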
GPT2 inh cnf = human alanine aminotransferase 2 inhibition, confirmatory; AID 1671187; hit rate 90% among 95; GPT2 enzyme, coupled Amplex Red pyruvate fluorescence; Potency, µM, most hits filed as inhibitors; shares compounds with GPT2 inh
An asterisk follows results filed as active; i = inactive; ? = inconclusive; · = not tested or not shown; ! = a repeat was not active; [ ] = remark or other dose. An excerpt weighted towards active compounds, which were near 10% of everything screened. Unless noted, the call rests on the fitted dose curve; in most records, active means well fitted curve in the direction sought with a large enough effect; inconclusive means small, poorly fitted or top-dose-only effect, or another doubt; inactive means no such curve, though single readings can be large; an effect the other way counts as inactive or inconclusive.

SMILES | FLuc inh | HEK293 tox | NIH3T3 tox | hNpr1 antagonist | GPT2 inh | GPT2 inh cnf
COc1ncccc1-c1nc(-c2c(C)noc2C)cc2[nH]c(C)cc12 | i | ? | ? | 3.1%[70.6 µM] | -5.9%[88.5 µM] | ·
CN(C)C(=O)C1=NOC2CN([S+](C)(=O)[O-])CC12 (stereo not given) | · | i | i | · | -4.2%[88.5 µM] | ·
COc1cccc(-c2c(C(=O)NCCN3CCOCC3)nc3sccn23)c1 | · | -9.1% | ? | · | 2.0% | ·
CCN(CC)c1ccc(NC(=O)CCn2ccn3nc4c(c3c2=O)CCCC4)c(C)c1 | i | ? | 39.8µM* | -2.7% | ? | 1.72*
COc1ccc(NC2CCCN(C(=O)c3ccccc3C(F)(F)F)C2)cc1OC (stereo not given) | i | ? | -23.9% | 2.3% | ? | 3.85*
CCOc1ccc(NC(=O)c2ccc3c(c2)N(C)C2CCCCN2C3=O)cc1 (stereo not given) | ? | ? | ? | -0.8% | 2.1% | ·
Cn1ncc2c(C(=O)NC3CC3)cc(-c3cc(Cl)cc(Cl)c3)nc21 | · | i | i | · | -12.1% | ·
COc1ccc(CN2CCNc3cnc(Nc4ccccc4)cc3C2)cc1O | i | ? | ? | -0.1%[70.6 µM] | ? | 4.98*
COc1ccccc1C(=O)Nc1cc2c(cc1N1CCCC1)n(C)c(=O)n2C | · | · | · | · | i | ·
Cc1ccc(CNC(=O)CN2CCCc3nc(C4CC4)ncc3C2=O)cc1 | · | -11.3% | -25.2% | · | -20.9% | ·
CC1=NOC2(CCN(C(=O)c3ccc4c(c3)OCO4)C2)C1 (stereo not given) | i | i | -10.3%[138 µM] | 4.7%[70.6 µM] | i | ·
c1ccc(CCN2CCNc3cc(Nc4ccc(N5CCOCC5)cc4)ncc3C2)cc1 | i | 50.1µM* | 35.5µM* | -4.6%[70.6 µM] | 14.1µM* | 6.27*
CC1=C[C@@H](CNS(=O)(=O)Cc2ccccc2)[C@H](C(C)C)C[C@H]1CC(=O)N1CCN(C)CC1 | i | ? | -15.2% | -2.5% | -18.2% | ·
CCCCn1c(=O)c(C(=O)N2CCN(c3ncccn3)CC2)nc2cccnc21 | · | 4.1% | -2.9% | · | -2.5% | ·
Oc1ccccc1CN1CCNc2cnc(Nc3ccccc3)cc2C1 | i | ? | ? | ? | 6.31µM* | 6.27*
O=C(NCc1ccc(F)cc1Cl)C1CCN(c2cnc3nccnc3c2)CC1 | i | 8.3% | i | 4.0% | i | ·
COc1cc(N2CCC(O)CC2)ccc1Nc1cc(Nc2ccccc2S(=O)(=O)C(C)C)c2cc[nH]c2n1 | · | · | · | · | 3.43µM*! | 3.43*
c1ccc(Nc2cc3c(cn2)NCCN(Cc2ccccn2)C3)cc1 | i | ? | -18.3%[138 µM] | 2.3%[70.6 µM] | -81.0%[88.5 µM] | 3.53*
COc1cccc(CN2CC(O)CN([S+](=O)([O-])c3ccc(C)cc3)CC2=O)c1OC (stereo not given) | · | ? | -27.9% | · | · | ·
Cc1cnc(Nc2ccc(F)cc2Cl)nc1-c1c[nH]c(C(=O)NC(CO)c2cccc(Cl)c2)c1 (stereo not given) | · | · | · | · | 7.08µM* | 3.43*
COc1ccc(-c2noc(-c3cccn3CC(=O)Nc3ccccc3C)n2)cc1F | i | -10.1% | -0.9% | 2.1% | i | ·
COc1cccc(Nc2ncc(-c3cccc(N(C)C)c3)c3c2OCC3)c1 | ? | -65.5%[172 µM] | ? | ? | 2.1%[88.5 µM] | ·
CN(C)c1ccc2c(c1)CN(C(=O)c1cnn(C)c1)CCO2 | · | -2.5% | -23.7% | · | 1µM* | 0.685*
Cc1ccc(S(=O)(=O)Nc2nc3c(s2)C[C@]2(C)CC[C@@H]4[C@H](OC(=O)[C@H]4C)[C@H]2[C@@H]3C)cc1 | ? | -21.2% | -23.5% | -2.0% | -2.3% | ·
Cn1ccc2cc(NCc3nnc(C(=O)N4CCC[C@@H]4CN4CCCC4)n3-c3ccccc3)ccc21 | ? | -25.2% | ? | 2.6% | ? | ?
SMILES | FLuc inh | HEK293 tox | NIH3T3 tox | hNpr1 antagonist | GPT2 inh | GPT2 inh cnf
C[C@@H]1CN(C(=O)c2cc(N3CCOCC3)cc3c2OCCN3C)C[C@H](C)O1 | · | · | · | · | · | 4.44*
COc1ccc(CC(=O)N2CCN(C(=O)c3nc4cccnc4n(C4CC4)c3=O)CC2)cc1 | · | 4.0% | -12.6% | · | 2.2% | ·
O=C(NC1CCCC1)c1nc2cccnc2n(CCc2ccccc2)c1=O | · | ? | ? | · | i | ·
COc1ccc(CCC(=O)N2CCOc3ccc(N4CCCC4)cc3C2)cc1 | · | ? | ? | · | 3.16µM* | 1.53*
COc1cc(N2CCOCC2)ccc1Nc1ncc(F)c(Nc2ccccc2NS(C)(=O)=O)n1 | · | · | · | · | 3.16µM* | 1.93*
COc1cc(N2CCOCC2)ccc1Nc1ncc(Cl)c(Nc2ccccc2NS(C)(=O)=O)n1 | · | · | · | · | 5.01µM* | 1.53*
COc1cc(N2CCC(N3CCN(C)CC3)CC2)ccc1Nc1ncnc(Nc2ccccc2S(=O)(=O)C(C)C)n1 | · | · | · | · | 4.32µM*! | 1.53*
Cc1nccn1CCNC(=O)CCC[C@@H]1[C@H]2CCCN3CCC[C@@H](CN1Cc1ccccc1)[C@@H]23 | i | 0.4% | -17.7% | 1.0% | 2.6% | ·
COc1ccc(NC2CCCN(CC(=O)Nc3ccc(C)cn3)C2)cc1 (stereo not given) | i | -28.4% | -17.6% | ? | ? | 5.44*
O=C(Nc1cccc(-c2nnc3n2CCCC3)c1)c1ccccc1 | i | -4.0% | -25.1% | -1.9% | 3.6% | ·
CCCn1ncc(N2CCC(C(=O)N(CCCOC)Cc3ccc4c(c3)CCCN4CC)CC2)cc1=O | · | 22.4µM* | 35.5µM* | · | 10µM* | 1.72*
COc1ccccc1-n1c(=O)c(C(=O)N2CCN([S+](=O)([O-])c3cccc(C(F)(F)F)c3)CC2)nc2cccnc21 | · | 0.1% | ? | · | i | ·
COc1cc(N2CCC(C(N)=O)CC2)ccc1Nc1nc(N)c(Cl)c(Nc2ccccc2S(=O)(=O)C(C)C)n1 | · | · | · | · | 1.37µM* | 3.85*
CC(=O)NCCC(=O)N1Cc2ccccc2CC2(CCCN2CC2CCNC2)C1 (stereo not given) | · | -8.2% | -28.2% | · | i | ·
CN(C)c1ccc(Nc2nc(N)n(C(=O)c3c(F)cccc3F)n2)cc1 | · | · | · | · | 3.16µM* | 1.22*
CCc1noc(-c2cn(C3CCN(C(=O)c4cc(OC)cc(OC)c4)CC3)nn2)n1 | i | -1.1% | -6.4% | -0.1% | 3.9% | ·
CC1=C[C@@H](CO)[C@H](C(C)C)C[C@H]1Cc1nnc(-c2cccnc2)o1 | i | ? | -29.0%[138 µM] | -1.2%[70.6 µM] | -11.5%[88.5 µM] | ·
Clc1ccc2c(c1)Nc1ccccc1S2 | · | · | · | · | ? | 3.43*
CCc1nc(C(N)=O)c(Nc2ccc(N3CCC(N4CCN(C)CC4)CC3)c(OC)c2)nc1NC1CCOCC1 | · | · | · | · | 8.61µM* | 3.06*
CN1CCN(C)c2cc(Nc3ccc(N4CCOCC4)cc3)ncc2C1 | · | · | · | · | · | 7.03*
CCCS(=O)(=O)N1C[C@@H](Oc2ccccc2)C[C@H]1C(=O)NCCOC | i | -3.3% | 2.5% | 1.1% | -6.3% | ·
COc1ccc(-c2ccc3nc(-c4cccc(Cl)c4)oc3c2)c(OC)c1OC | ? | ? | -18.3% | -6.2% | ? | 2.43*
